According to PubChem BioAssay:
Calls of active or inactive are those of the source.

Key:
[1] = small molecules captured by biotinylated probe aFSTL3 – biochemical, small-molecule microarray, fluorescence 635/667, stem cell growth factor project, primary screen (AID 1064); settings: higher = more signal;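 also: measures binding of the biotinylated anti-FSTL3 antibody to printed compounds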
[2] = binders from COS7 lysate, DM2A8 probe, primary screen, torsin A project, cell lysate, small-molecule microarray, fluorescence 635/667 (AID 1065); settings: higher = more signal, COS7 lysate expressing mutant human TOR1A
[3] = small molecules captured by biotinylated probe aFGF2 – biochemical, small-molecule microarray, fluorescence 635/667, stem cell growth factor project, primary screen (AID 1067); settings: higher = more signal;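 also: measures binding of biotinylated aFGF2 protein to printed compounds on slides; z-score merges feature fluorescence and signal-to-noise across triplicate slides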
[4] = small molecules captured by biotinylated probe aFGF10 – biochemical, small-molecule microarray, fluorescence 635/667, stem cell growth factor project, primary screen (AID 1071); settings: higher = more signal;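 also: score merges 667 nm spot intensity and signal to noise from triplicate slides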
[5] = target: Neurogenic locus notch homolog protein 2 (Homo sapiens) (UniProt Q04721); test: small molecules binding Notch2 protein – biochemical, small-molecule microarray, 635 nm fluorescence, stem cell growth factors, primary screen (AID 1073); settings: higher = more signal
[6] = target: Pro-neuregulin-1, membrane-bound isoform (Homo sapiens) (UniProt Q02297); test: small molecules binding neuregulin-1 protein – biochemical, small-molecule microarray, fluorescence 635/667, psychiatric disease protein project, primary screen (AID 1075); settings: NRG1 binding, 635 nm fluorescence, higher = more signal;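 also: score combines 667 nm spot fluorescence with signal to noise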
[7] = test system: Neuregulin-1 EGF-like domain; test: small molecules binding NRG1 EGF domain – biochemical, small-molecule microarray, 635 nm fluorescence, primary screen (AID 1081); settings: higher = more signal;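 also: binding of the protein to compounds printed on small-molecule microarray slides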
[8] = FRG1 expression reporter modulators in myotubes – cell-based, C2C12 myotubes, firefly/Renilla luciferase, luminescence, FRG1 inhibition for FSHD, primary screen (AID 1084); settings: FRG1 promoter luciferase, higher = more signal, called active from +8 up or from −8 down
[9] = small molecules captured by biotinylated probe aFST – biochemical, small-molecule microarray, fluorescence 635/667, stem cell growth factor project, primary screen (AID 1086); settings: higher = more signal;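 also: score merges 667 nm fluorescence with signal-to-noise of each printed compound spot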
[10] = binders of probe aHhip on microarray, primary screen, stem cell growth factor project, biochemical, small-molecule microarray, fluorescence 635/667 (AID 1087); settings: higher = more signal;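 also: score merges spot fluorescence at 667nm with spot signal to noise ratio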
[11] = test system: PRMT1 (protein arginine N-methyltransferase 1); test: small molecules binding arginine methyltransferase PRMT1 – biochemical, small-molecule microarray, 635 nm fluorescence, primary screen (AID 1088); settings: higher = more signal;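 also: binding of Prmt1 protein to compounds spotted on small-molecule microarray slides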
[12] = growth effects on S. cerevisiae YJM789 – YJM789 clinical isolate, OD600, 24 h, basal, primary screen (AID 1089); settings: higher = more signal, called active from +8 up or from −8 down;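 also: growth of clinical yeast isolate S. cerevisiae YJM 789 seeded 1000 cells per well; test concentration not given here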
[13] = S. pombe growth modifiers, basal conditions – strain 972, OD600, 24 h, no modulator, primary screen (AID 1090);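 also: basal condition with compound alone and no growth modifier present; test concentration not given here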; settings: S. pombe 972 growth, higher = more signal, called active from +8 up or from −8 down
[14] = budding yeast growth modifiers under rapamycin – strain BY4716, OD600, 96 h, primary screen (AID 1091); also: test concentration not given here; settings: S. cerevisiae BY4716 + rapamycin, higher = more signal, called active from +8 up or from −8 down
[15] = target: Torsin-1A-interacting protein 2 (Homo sapiens) (UniProt Q8NFQ8); test: small molecules binding lysate-expressed LULL1 – cell lysate, human LULL1 lysate, 635/667 nm fluorescence, primary screen (AID 1092); settings: small-molecule microarray, hLULL1 lysate binding, 635 nm fluorescence; higher = more signal;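 also: probe is lysate of COS7 cells overexpressing human LULL1; score merges per-feature 667 nm fluorescence with signal-to-noise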
[16] = optical density change of DRC41 E. coli – strain DRC41, OD650, 24 h, E. coli filamentation project, primary screen (AID 1093);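 also: MC1000 strain lacking acrAB efflux and sulA so SOS filamentation is blocked; test concentration not given here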; settings: E. coli DRC41 growth, higher = more signal, called active from +8 up or from −8 down
[17] = probe aLefty2 binding to arrayed compounds – biochemical, biotinylated probe, 635/667 nm fluorescence, primary screen (AID 1094); settings: small-molecule microarray, higher = more signal;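 also: score merges spot fluorescence near 667 nm with spot signal-to-noise ratio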
[18] = test system: Noggin (protein binding on small-molecule microarray); test: small molecules binding Noggin protein – biochemical, 635/667 nm fluorescence, primary screen (AID 1095); settings: 635 nm fluorescence, higher = more signal;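 also: score merges 667 nm feature fluorescence with signal to noise over triplicate slides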
[19] = target: Neurogenic locus notch homolog protein 3 (Homo sapiens) (UniProt Q9UM47); test: small molecules binding NOTCH3 protein – biochemical, 635/667 nm fluorescence, primary screen (AID 1096); settings: small-molecule microarray, 635 nm fluorescence, higher = more signal
[20] = probe aEGFR binding to arrayed compounds – biochemical, biotinylated probe, 635/667 nm fluorescence, primary screen (AID 1097); settings: small-molecule microarray, higher = more signal;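 also: probe is a biotinylated anti-EGFR antibody binding compounds printed on slides; score combines fluorescence near 667 nm and signal to noise of each spot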

Chain of Neurogenic locus notch homolog protein 3 (Homo sapiens) (Q9UM47 whole entry, looked up): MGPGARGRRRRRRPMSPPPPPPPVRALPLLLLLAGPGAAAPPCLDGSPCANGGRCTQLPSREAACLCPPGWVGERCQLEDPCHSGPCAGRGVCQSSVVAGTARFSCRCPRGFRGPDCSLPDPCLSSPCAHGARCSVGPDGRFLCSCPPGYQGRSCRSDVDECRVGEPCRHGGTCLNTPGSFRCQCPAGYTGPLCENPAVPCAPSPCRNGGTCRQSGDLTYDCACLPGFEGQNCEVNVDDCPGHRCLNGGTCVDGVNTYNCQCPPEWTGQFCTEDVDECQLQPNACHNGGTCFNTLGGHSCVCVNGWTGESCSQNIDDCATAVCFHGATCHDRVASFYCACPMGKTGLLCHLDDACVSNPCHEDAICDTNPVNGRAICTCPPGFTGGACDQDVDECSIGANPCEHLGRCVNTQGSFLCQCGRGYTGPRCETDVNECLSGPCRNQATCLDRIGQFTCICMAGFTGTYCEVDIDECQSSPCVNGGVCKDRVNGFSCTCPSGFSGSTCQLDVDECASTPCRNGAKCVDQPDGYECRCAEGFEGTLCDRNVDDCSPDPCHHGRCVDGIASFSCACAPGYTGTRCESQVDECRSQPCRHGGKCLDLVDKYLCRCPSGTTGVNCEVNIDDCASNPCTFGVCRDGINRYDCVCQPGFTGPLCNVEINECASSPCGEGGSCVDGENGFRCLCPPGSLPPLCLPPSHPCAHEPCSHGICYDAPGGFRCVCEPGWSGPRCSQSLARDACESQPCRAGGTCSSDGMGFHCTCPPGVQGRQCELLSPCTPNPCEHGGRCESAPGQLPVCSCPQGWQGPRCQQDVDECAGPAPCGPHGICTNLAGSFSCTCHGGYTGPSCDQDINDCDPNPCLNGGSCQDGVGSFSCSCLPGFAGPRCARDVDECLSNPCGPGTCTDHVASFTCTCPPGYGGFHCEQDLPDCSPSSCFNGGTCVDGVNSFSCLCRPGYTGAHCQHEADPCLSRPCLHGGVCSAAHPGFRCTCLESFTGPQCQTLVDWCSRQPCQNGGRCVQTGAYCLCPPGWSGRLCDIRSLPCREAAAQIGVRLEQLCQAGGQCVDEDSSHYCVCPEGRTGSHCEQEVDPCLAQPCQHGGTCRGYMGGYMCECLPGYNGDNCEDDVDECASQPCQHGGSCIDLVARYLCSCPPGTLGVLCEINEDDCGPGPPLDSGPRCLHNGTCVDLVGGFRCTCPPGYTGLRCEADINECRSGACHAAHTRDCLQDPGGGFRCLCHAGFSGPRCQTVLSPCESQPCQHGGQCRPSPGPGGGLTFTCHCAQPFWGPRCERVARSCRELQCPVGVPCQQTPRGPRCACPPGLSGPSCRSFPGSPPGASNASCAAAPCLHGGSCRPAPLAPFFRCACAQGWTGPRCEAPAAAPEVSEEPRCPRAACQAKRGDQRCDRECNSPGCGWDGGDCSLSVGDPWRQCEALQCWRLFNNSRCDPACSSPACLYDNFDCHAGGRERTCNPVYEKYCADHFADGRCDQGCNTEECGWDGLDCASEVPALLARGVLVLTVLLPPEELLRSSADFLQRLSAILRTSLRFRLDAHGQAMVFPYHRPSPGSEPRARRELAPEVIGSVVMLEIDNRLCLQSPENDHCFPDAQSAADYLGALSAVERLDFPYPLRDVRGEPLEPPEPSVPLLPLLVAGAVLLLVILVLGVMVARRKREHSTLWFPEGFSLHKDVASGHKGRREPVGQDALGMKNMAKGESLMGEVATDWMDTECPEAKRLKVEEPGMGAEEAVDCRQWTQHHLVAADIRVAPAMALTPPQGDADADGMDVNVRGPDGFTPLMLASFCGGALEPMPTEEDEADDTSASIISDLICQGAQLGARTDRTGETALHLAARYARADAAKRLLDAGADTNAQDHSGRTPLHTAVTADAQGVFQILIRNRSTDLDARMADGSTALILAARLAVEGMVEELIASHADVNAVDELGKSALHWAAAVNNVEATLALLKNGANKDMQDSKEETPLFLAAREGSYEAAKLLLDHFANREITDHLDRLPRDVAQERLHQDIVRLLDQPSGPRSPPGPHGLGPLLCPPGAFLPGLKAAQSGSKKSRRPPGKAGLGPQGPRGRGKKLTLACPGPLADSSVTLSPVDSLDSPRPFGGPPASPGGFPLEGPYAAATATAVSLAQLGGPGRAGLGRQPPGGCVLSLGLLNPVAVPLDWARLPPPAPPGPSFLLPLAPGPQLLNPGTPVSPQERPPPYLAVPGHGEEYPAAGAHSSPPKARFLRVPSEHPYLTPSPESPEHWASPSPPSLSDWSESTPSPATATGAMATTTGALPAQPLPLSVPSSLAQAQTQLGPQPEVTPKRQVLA
Chain of Neurogenic locus notch homolog protein 2 (Homo sapiens) (Q04721 whole entry, looked up, canonical isoform): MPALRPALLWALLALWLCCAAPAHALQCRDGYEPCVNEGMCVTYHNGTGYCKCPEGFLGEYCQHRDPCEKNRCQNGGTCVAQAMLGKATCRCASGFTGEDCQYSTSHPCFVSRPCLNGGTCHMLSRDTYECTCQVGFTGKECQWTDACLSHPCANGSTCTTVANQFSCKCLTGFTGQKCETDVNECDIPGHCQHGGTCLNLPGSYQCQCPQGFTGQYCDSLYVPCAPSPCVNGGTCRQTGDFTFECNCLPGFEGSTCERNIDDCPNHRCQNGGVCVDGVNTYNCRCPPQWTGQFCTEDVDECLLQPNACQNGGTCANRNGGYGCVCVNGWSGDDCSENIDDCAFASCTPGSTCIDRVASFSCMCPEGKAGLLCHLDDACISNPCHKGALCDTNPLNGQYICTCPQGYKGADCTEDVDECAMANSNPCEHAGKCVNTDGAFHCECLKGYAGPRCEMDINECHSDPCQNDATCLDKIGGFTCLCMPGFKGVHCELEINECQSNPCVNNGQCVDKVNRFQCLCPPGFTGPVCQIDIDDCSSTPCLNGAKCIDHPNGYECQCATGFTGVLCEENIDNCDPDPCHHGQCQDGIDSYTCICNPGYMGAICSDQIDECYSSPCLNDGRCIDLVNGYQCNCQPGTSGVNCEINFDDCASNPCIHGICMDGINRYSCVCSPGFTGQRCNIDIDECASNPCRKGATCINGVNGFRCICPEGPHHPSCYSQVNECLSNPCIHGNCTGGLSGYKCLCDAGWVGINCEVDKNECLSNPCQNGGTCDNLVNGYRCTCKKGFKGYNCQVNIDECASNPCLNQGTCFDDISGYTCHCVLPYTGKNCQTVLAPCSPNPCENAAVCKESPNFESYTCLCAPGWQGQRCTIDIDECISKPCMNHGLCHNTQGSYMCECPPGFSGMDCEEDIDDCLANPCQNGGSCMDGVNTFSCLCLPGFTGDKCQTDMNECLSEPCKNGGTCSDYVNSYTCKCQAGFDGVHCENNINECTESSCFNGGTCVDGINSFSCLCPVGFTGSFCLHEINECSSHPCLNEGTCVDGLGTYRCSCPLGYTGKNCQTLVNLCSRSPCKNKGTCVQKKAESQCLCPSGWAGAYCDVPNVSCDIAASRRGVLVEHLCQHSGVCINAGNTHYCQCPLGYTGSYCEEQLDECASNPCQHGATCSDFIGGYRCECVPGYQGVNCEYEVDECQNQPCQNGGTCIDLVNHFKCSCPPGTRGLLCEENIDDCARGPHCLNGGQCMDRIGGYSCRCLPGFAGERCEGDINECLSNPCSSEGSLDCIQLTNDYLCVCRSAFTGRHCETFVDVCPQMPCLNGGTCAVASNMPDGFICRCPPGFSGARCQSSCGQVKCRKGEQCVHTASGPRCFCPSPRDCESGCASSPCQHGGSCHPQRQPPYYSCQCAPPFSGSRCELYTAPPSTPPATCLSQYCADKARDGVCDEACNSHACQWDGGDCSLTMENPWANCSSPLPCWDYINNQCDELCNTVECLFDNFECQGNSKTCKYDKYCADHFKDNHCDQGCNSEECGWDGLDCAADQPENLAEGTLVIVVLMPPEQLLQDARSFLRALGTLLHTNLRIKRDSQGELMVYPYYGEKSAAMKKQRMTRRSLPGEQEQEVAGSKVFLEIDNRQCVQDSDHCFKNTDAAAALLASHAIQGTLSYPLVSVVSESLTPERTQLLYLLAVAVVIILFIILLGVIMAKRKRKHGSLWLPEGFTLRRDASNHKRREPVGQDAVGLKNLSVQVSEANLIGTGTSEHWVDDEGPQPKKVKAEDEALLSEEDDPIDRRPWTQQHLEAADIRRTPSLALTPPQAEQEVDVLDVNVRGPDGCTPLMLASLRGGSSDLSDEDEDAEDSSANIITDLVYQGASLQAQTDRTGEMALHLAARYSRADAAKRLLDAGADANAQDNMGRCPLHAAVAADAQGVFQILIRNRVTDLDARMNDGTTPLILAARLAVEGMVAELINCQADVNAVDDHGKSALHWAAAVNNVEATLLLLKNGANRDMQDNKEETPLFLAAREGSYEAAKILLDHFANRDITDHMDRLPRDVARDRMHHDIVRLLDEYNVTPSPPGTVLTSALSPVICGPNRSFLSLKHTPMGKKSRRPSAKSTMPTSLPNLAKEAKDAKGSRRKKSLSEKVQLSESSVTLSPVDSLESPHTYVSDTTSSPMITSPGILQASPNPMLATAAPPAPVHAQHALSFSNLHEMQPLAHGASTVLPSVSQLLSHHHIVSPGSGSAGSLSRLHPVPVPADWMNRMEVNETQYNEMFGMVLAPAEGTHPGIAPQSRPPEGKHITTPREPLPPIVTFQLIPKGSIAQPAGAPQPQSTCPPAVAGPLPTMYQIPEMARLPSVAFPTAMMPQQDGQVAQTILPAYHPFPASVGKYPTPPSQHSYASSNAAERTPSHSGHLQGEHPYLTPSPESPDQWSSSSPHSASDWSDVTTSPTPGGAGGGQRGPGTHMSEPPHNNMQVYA

In the case of `C=C(/C(=C/C[C@@H](OC(=O)c1ccncc1)c1ccccc1OCCO)c1cnc2ccccc2c1)C(C)C`, the composite z-score [1] is reported as -0.108, the composite z-score [2] is reported as 0.707 and the composite z-score [3] is reported as 0.0401. It also gave a composite z-score [4] of 1.14, a composite z-score [5] of 1.5 and a composite z-score [6] of 1.23. For the same compound, the composite z-score [7] was 1.2, the z-score [8] was -3.75 (inactive) and the composite z-score [9] was -0.177. For the same compound, the composite z-score [10] was 0.144, the composite z-score [11] was 1.54 and the z-score [12] was -24.2 (active). For the same compound, the z-score [13] was -20.3 (active), the z-score [14] was -4.07 (inactive) and the composite z-score [15] was 2.72. For the same compound, the z-score [16] was -0.0023 (inactive), the composite z-score [17] was 0.0113 and the composite z-score [18] was 1.91. For the same compound, the composite z-score [19] was 1.07 and the composite z-score [20] was 0.0381.
Work on `CCCC=C(CCC)[C@@H](NS(=O)(=O)c1cccc2cccnc12)c1ccc(C(=O)OC)cc1` yielded a composite z-score [1] of 3.16, a composite z-score [2] of 1.19 and a composite z-score [3] of 0.84. For the same compound, the composite z-score [4] was 1.65, the composite z-score [5] was 1.59 and the composite z-score [6] was 0.136. For the same compound, the composite z-score [7] was 0.83, the z-score [8] was 1.76 (inactive) and the composite z-score [9] was 3.43. The composite z-score [10] was 0.754, the composite z-score [11] was 0.763 and the z-score [12] was 0.797 (inactive). The z-score [13] was -0.271 (inactive), the z-score [14] was 0.823 (inactive) and the composite z-score [15] was 0.472. For the same compound, the z-score [16] was -0.376 (inactive), the composite z-score [17] was 0.679 and the composite z-score [18] was 2.03. For the same compound, the composite z-score [19] was 0.542 and the composite z-score [20] was 1.35.
`OCc1ccc(-c2cc[n+](Cc3cccc(OC(F)(F)F)c3)cc2)cc1` showed a composite z-score [1] of 0.253, a composite z-score [2] of 0.502 and a composite z-score [3] of -0.0887. The composite z-score [4] was -0.0076, the composite z-score [5] was 1.4 and the composite z-score [6] was 1.48. For the same compound, the composite z-score [7] was 0.946, the z-score [8] was 1.41 (inactive) and the composite z-score [9] was 0.597. For the same compound, the composite z-score [10] was -0.0994, the composite z-score [11] was 1.26 and the z-score [12] was -1.54 (inactive). For the same compound, the z-score [13] was -19.5 (active), the z-score [14] was 5.75 (inactive) and the composite z-score [15] was 1.99. The z-score [16] was 0.261 (inactive), the composite z-score [17] was 0.353 and the composite z-score [18] was 0.876. The composite z-score [19] was 1.05 and the composite z-score [20] was -0.0016.
In the case of `C[N+](C)(C)CCCCCCNC(=O)[C@H]1C[C@H]2C(=O)N3CCC[C@H]3C(=O)N2[C@H]1c1cccc(OCCO)c1`, the composite z-score [1] is reported as -0.238, the composite z-score [2] is reported as 2.05 and the composite z-score [3] is reported as 0.0111. For the same compound, the composite z-score [4] was 0.573, the composite z-score [5] was 0.761 and the composite z-score [6] was 0.577. The composite z-score [7] was 1.42, the z-score [8] was 4.55 (inactive) and the composite z-score [9] was 0.301. The composite z-score [10] was 0.154, the composite z-score [11] was 1.3 and the z-score [12] was -0.811 (inactive). For the same compound, the z-score [13] was -0.486 (inactive), the z-score [14] was 0.0309 (inactive) and the composite z-score [15] was 3.24. For the same compound, the z-score [16] was -0.64 (inactive), the composite z-score [17] was 0.05 and the composite z-score [18] was 0.666. It also gave a composite z-score [19] of 1.08 and a composite z-score [20] of 0.153.
With `COCCCNC(=O)[C@@]1(Cc2ccccc2I)c2ccccc2C(=O)N(Cc2ccccc2Cl)[C@H]1c1ccc(CO)cc1` the composite z-score [1] was -0.196, the composite z-score [2] was 0.229 and the composite z-score [3] was -0.0686. The composite z-score [4] was 0.293, the composite z-score [5] was 0.153 and the composite z-score [6] was 1.3. The composite z-score [7] was 1.13, the z-score [8] was -1.21 (inactive) and the composite z-score [9] was -0.211. The composite z-score [10] was -0.156, the composite z-score [11] was 0.34 and the z-score [12] was -2.1 (inactive). The z-score [13] was -0.477 (inactive), the z-score [14] was -0.905 (inactive) and the composite z-score [15] was 2.37. For the same compound, the z-score [16] was -0.162 (inactive), the composite z-score [17] was 0.0842 and the composite z-score [18] was 0.323. It also gave a composite z-score [19] of 0.344 and a composite z-score [20] of -0.0429.
With `COc1ccc(C(=O)Nc2ccc(CN3C(=O)[C@]4(O[C@H](CCn5cc([C@H](O)c6ccccc6)nn5)[C@@H]([Si](C)(C)c5ccc(OC)cc5)[C@@H]4C)c4ccccc43)cc2)cc1` the composite z-score [1] was 0.804, the composite z-score [2] was 0.0963 and the composite z-score [3] was -0.172. It also gave a composite z-score [4] of -0.161, a composite z-score [5] of -0.284 and a composite z-score [6] of 0.178. The composite z-score [7] was 0.923, the z-score [8] was -0.855 (inactive) and the composite z-score [9] was 0.198. For the same compound, the composite z-score [10] was -0.0994, the composite z-score [11] was 0.466 and the z-score [12] was -0.0933 (inactive). The z-score [13] was -0.262 (inactive), the z-score [14] was 1.61 (inactive) and the composite z-score [15] was 0.658. For the same compound, the z-score [16] was -0.615 (inactive), the composite z-score [17] was 0.101 and the composite z-score [18] was 0.341. For the same compound, the composite z-score [19] was -0.047 and the composite z-score [20] was -0.169.
With `NC(=O)NCC#Cc1ccc2c(c1)[C@]1(C(=O)N2)[C@H](c2ccc(O)cc2)N2[C@H](c3ccccc3)[C@H](c3ccccc3)OC(=O)[C@H]2[C@@H]1C(N)=O` the composite z-score [1] was 0.373, the composite z-score [2] was -1.07 and the composite z-score [3] was -0.0925. It also gave a composite z-score [4] of -0.568, a composite z-score [5] of -0.847 and a composite z-score [6] of -0.283. For the same compound, the composite z-score [7] was 0.266, the z-score [8] was -1.07 (inactive) and the composite z-score [9] was -0.139. For the same compound, the composite z-score [10] was 0.202, the composite z-score [11] was 0.64 and the z-score [12] was 0.321 (inactive). The z-score [13] was 0.736 (inactive), the z-score [14] was 0.183 (inactive) and the composite z-score [15] was 1.46. The z-score [16] was 0.248 (inactive), the composite z-score [17] was -0.072 and the composite z-score [18] was -0.238. The composite z-score [19] was -1.19 and the composite z-score [20] was -0.187.
`O=[N+]([O-])c1ccc(C[n+]2ccc(-c3ccc(CO)cc3)cc2)o1` gave a composite z-score [1] of -0.217, a composite z-score [2] of 0.239 and a composite z-score [3] of -0.0266. It also gave a composite z-score [4] of 0.165, a composite z-score [5] of 1.29 and a composite z-score [6] of 1.52. The composite z-score [7] was 0.373, the z-score [8] was -0.721 (inactive) and the composite z-score [9] was 0.273. For the same compound, the composite z-score [10] was 0.0373, the composite z-score [11] was 1.47 and the z-score [12] was -0.612 (inactive). The z-score [13] was -15.5 (active), the z-score [14] was 0.196 (inactive) and the composite z-score [15] was 1.71. The z-score [16] was -0.818 (inactive), the composite z-score [17] was -0.129 and the composite z-score [18] was 0.526. It also gave a composite z-score [19] of 1.16 and a composite z-score [20] of -0.0703.
With `COC(=O)C(CC#Cc1ccc2c(c1)[C@]1(C(=O)N2)[C@H](c2ccc(O)cc2)N2[C@H](c3ccccc3)[C@H](c3ccccc3)OC(=O)[C@H]2[C@@H]1C(N)=O)C(=O)OC` the composite z-score [1] was 0.659, the composite z-score [2] was -0.392 and the composite z-score [3] was -0.168. The composite z-score [4] was -1.89, the composite z-score [5] was -1.06 and the composite z-score [6] was -0.605. For the same compound, the composite z-score [7] was -0.777, the z-score [8] was -0.719 (inactive) and the composite z-score [9] was -0.611. The composite z-score [10] was -0.245, the composite z-score [11] was -1.37 and the z-score [12] was -0.731 (inactive). For the same compound, the z-score [13] was -0.55 (inactive), the z-score [14] was -0.438 (inactive) and the composite z-score [15] was -0.759. For the same compound, the z-score [16] was 2.23 (inactive), the composite z-score [17] was -0.189 and the composite z-score [18] was -2.58. For the same compound, the composite z-score [19] was -1.06 and the composite z-score [20] was 0.162.
